Test results: PubChem BioAssay (NCATS)
Records with an inconclusive call do not appear. Entries that show only a call come without a potency. Active and inactive are the calls of the source. Calls follow the shape of the dose curve; as a rule, active = well fitted cell-killing curve with a large enough effect; inconclusive = small, poorly fitted or top-dose-only effect; inactive = flat fitted curve, though single readings scatter.

Assay: Cell Viability - LYMP2-009 (AID 968); also: nearly all actives have a fitted effect of over 55% in size
Conditions: LYMP2-009 lymphoblastoid cell viability; series mostly up to 92.2 µM
From the text: NIH Chemical Genomics Center [NCGC]
NIH Molecular Libraries Screening Centers Network [MLSCN]
National Institutes of Environmental Health Sciences [NIEHS]
National Toxicology Program [NTP]
We have developed a 1536-well cell-based assay for quantitative high throughput screening (qHTS) against a number of cell lines to determine in vitro cytotoxicity of small molecules. This particular assay uses a human lymphoblastoid cell line (LYMP2-009) purchased from Coriell Institute for Medical Research.
NCGC Assay Protocol Summary:
The CellTiter-Glo luminescent cell viability assay (Promega) is a homogeneous method to measure the number of viable cells in culture. The end point readout of this assay is based on quantitation of intracellular ATP, an indicator of metabolic activity, using the luciferase reaction. Luciferase catalyzes the oxidation of beetle Luciferin to oxyluciferin and light in the presence of ATP. The luminescent signal is proportional to amount of ATP present.
Using the CellTiter-Glo luminescent cell viability assay, the amount of cellular ATP was measured in the lymphoblastoid cell line with complete culture medium following compound treatment for 24 hours. The assay was performed in opaque white Kalypsys 1536-well plates. In the screen, tetraoctylammonium bromide was used as positive control. Library compounds were measured for their ability to cause acute toxicity in the cell line, as reflected by a decrease in intracellular ATP levels, in a concentration-dependent manner. […] AC50 values were determined from concentration-response data modeled with the standard Hill equation.
qHTS protocol for CellTiter Glo lymphoblastoid cellular assay
[Step] [Parameter] [Value] [Description]
1. Reagent; 5 uL; 2500 lymphoblastoid cells/well
2. Time; 5 hr; 37 C incubation
4. Controls; 23 nL; Tetraoctylammonium bromide 6.4pM to 92 uM
5. Time; 24 hr; 37 C incubation
6. Reagent; 5 uL; CellTiter Glo reagent
7. Time; 30 min; Room Temperature
8. Detection; Luminescence; Viewlux plate reader
Keywords: cell viability, cytotoxicity, lymphoblastoid cell line, luminescence, NTPHTS, NTPHTS_NCGC, NIEHS, DSSTox, MLSMR, MLSCN, NIH Roadmap, qHTS, NCGC
Potency is read from the fitted curve at half-maximal effect.

Row | SMILES | Potency
1 | Cc1cc(O)c(C(C)(C)C)cc1Sc1cc(C(C)(C)C)c(O)cc1C | 50.1 µM (active)
2 | O=Cc1ccc(Cl)c(Cl)c1 | inactive
3 | CC(=O)Nc1ccc(C(=O)CCl)cc1 | 6.31 µM (active)
4 | O=C=Nc1ccc(Cc2ccc(N=C=O)cc2)cc1 | inactive
5 | Nc1ccc2cc3ccccc3cc2c1 | inactive
6 | O=C1OC(O)C(C(Cl)Cl)=C1Cl (centres undefined) | 25.1 µM (active)
7 | C=CC(=O)OCCOCCOC(=O)C=C | 20 µM (active)
8 | c1ccc2c(c1)ccc1cc3c(ccc4ccccc43)cc12 | inactive
9 | C/C=C1\C(=O)C[C@H]2[C@@H]3CCC4=CC(=O)CC[C@]4(C)[C@H]3CC[C@]12C | inactive
10 | Cc1cccc(O)c1C | inactive
11 | CNc1ccc(O)cc1 | 6.31 µM (active)
12 | CN(C)c1ccc(C2(c3ccc(N(C)C)cc3)OC(=O)c3cc(N(C)C)ccc32)cc1 | inactive
13 | O=C(/C=C/c1ccc(O)c(O)c1)OC1C[C@](O)(C(=O)O)C[C@@H](O)[C@H]1O (some centres undefined) | inactive
14 | Cc1cc(Nc2ccc(O)cc2)ccc1N | 50.1 µM (active)
15 | O=C(OCC(COC(=O)c1ccccc1)(COC(=O)c1ccccc1)COC(=O)c1ccccc1)c1ccccc1 | inactive
16 | CO[C@H]1/C=C/O[C@@]2(C)Oc3c(C)c(O)c4c(O)c(c5c(c4c3C2=O)NC2(CCN(CC(C)C)CC2)N=5)=NC(=O)/C(C)=C\C=C\[C@H](C)[C@H](O)[C@@H](C)[C@@H](O)[C@@H](C)[C@H](OC(C)=O)[C@@H]1C | inactive
17 | Oc1ccc2cc(SSc3ccc4cc(O)ccc4c3)ccc2c1 | 50.1 µM (active)
18 | CCCCCC/C(C=O)=C\c1ccccc1 | inactive
19 | c1ccc2c(c1)-c1cccc3c1c-2cc1ccccc13 | inactive
20 | CCCCCCCC[N+](CCCCCCCC)(CCCCCCCC)CCCCCCCC | 3.98 µM (active)
21 | C=C(C)c1ccccc1 | inactive
22 | O=[N+]([O-])c1cc([N+](=O)[O-])c2ccc(S(=O)(=O)O)cc2c1O | inactive
23 | CN1[C@H]2CC(OC(=O)[C@H](CO)c3ccccc3)C[C@H]1[C@H]1O[C@H]12 (some centres undefined) | inactive
24 | CCC(C)Nc1ccc(NC(C)CC)cc1 (centres undefined) | 3.98 µM (active)
